Each structure is given as a SMILES string. Where “and” joins values, the source holds several entries; their conditions need not be identical. Equal entries are not always repeated. The panel holds about 83,000 compounds, 20% with a hit somewhere; the sample as a whole holds those more often.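 Values shown are percent growth following 48 h exposure of cells in 96-well plates to a single concentration of compound; below 10 was considered active.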 Calls of active or inactive are those of the source.

Some test systems named below: NCI-H23 lung; NCI-H522 lung; MDA-MB-231 breast; M14 melanoma; SK-MEL-5 melanoma; UACC-62 melanoma; LOX IMVI melanoma; CCRF-CEM leukemia; MOLT-4 leukemia; SR leukemia; OVCAR-8 ovarian; OVCAR-5 ovarian; OVCAR-4 ovarian; IGROV1 ovarian; HS 578T breast; NCI/ADR-RES ovarian; T-47D breast; MCF7 breast; HCT-116 colon; KM12 colon.
Assay in all cases: NCI-60 one-dose screen, 48 h (100 = growth as untreated, 0 = no growth, -100 = all killed)
Settings in all cases: 10 µM

Take `CC1=C2C(=O)[C@](C)(CO)C=C2C(=O)[C@](C)(O)C12CC2`: the growth is -14.8% (active) with NCI-H23 lung; -34.7% (active) with NCI-H522 lung; 24.6% (inactive) with MDA-MB-231 breast; 22.3% (inactive) in the experiment on M14 melanoma; 24.2% (inactive) in the experiment on SK-MEL-5 melanoma; 7.31% (active) with UACC-62 melanoma. In addition, the growth is -25.9% (active) with LOX IMVI melanoma; 13.9% (inactive) in the experiment on CCRF-CEM leukemia; 27.3% (inactive) in the experiment on MOLT-4 leukemia; 12.8% (inactive) with SR leukemia; 33% (inactive) in the experiment with OVCAR-8 ovarian; 10.2% (inactive) with OVCAR-5 ovarian. The growth in the experiment on OVCAR-4 ovarian is 44.4% (inactive); in the experiment with IGROV1 ovarian, 18.9% (inactive); in the experiment with HS 578T breast, 80.4% (inactive); in the experiment on NCI/ADR-RES ovarian it was 5.56% (active); in the experiment with T-47D breast, 6.69% (active); in the experiment with MCF7 breast it was 1.34% (active). The growth in the experiment with HCT-116 colon is 5.03% (active); in the experiment on KM12 colon, 31.9% (inactive).

Turning to `CC1=C2C(=C[C@@](C)(COC(=O)c3ccc(S(=O)(=O)F)cc3)[C@@H]2O)C(=O)[C@](C)(O)C12CC2`, the growth in the experiment on NCI-H23 lung was -32.2% (active); in the experiment with NCI-H522 lung it was -64.5% (active); with MDA-MB-231 breast it was -16.3% (active); in the experiment on M14 melanoma, -85% (active); with SK-MEL-5 melanoma it was -82.5% (active); in the experiment on UACC-62 melanoma it was -77.1% (active). In addition, the growth was -40.2% (active) in the experiment with LOX IMVI melanoma; 9.59% (active) in the experiment on CCRF-CEM leukemia; 10.2% (inactive) with MOLT-4 leukemia; -0.78% (active) with SR leukemia; -31.1% (active) in the experiment with OVCAR-8 ovarian; -12.4% (active) in the experiment with OVCAR-5 ovarian. Moreover, the growth with OVCAR-4 ovarian was -33.5% (active); with IGROV1 ovarian, -13.9% (active); in the experiment with HS 578T breast, -16% (active); in the experiment on NCI/ADR-RES ovarian it was -3.75% (active); with T-47D breast, 0.908% (active); in the experiment on MCF7 breast, 1.68% (active). For the same compound, the growth was -4.41% (active) in the experiment on HCT-116 colon and 7.74% (active) in the experiment on KM12 colon.

For the compound `CC(C)(O)/C=C/C(=O)[C@](C)(O)[C@H]1[C@H](O)C[C@@]2(C)[C@H]3CC=C4[C@@H](C[C@H](O)C(=O)C4(C)C)[C@]3(C)C(=O)C[C@]12C`, the growth in the experiment on NCI-H23 lung is 27.7% (inactive); in the experiment on NCI-H522 lung it was -42.5% (active); in the experiment with MDA-MB-231 breast it was 10.4% (inactive); in the experiment with M14 melanoma, 17.1% (inactive); in the experiment on SK-MEL-5 melanoma, 1.6% (active); with UACC-62 melanoma, -2.65% (active). For the same compound, the growth is -13.8% (active) with LOX IMVI melanoma; 3.53% (active) in the experiment with CCRF-CEM leukemia; 24.8% (inactive) with MOLT-4 leukemia; 8.56% (active) with SR leukemia; 23% (inactive) in the experiment on OVCAR-8 ovarian; 35.1% (inactive) in the experiment on OVCAR-5 ovarian. Further, the growth with OVCAR-4 ovarian is 18.3% (inactive); with IGROV1 ovarian, -24.4% (active); in the experiment on HS 578T breast, 3.77% (active); in the experiment with NCI/ADR-RES ovarian, 24.7% (inactive); in the experiment with T-47D breast it was 27.2% (inactive); in the experiment with MCF7 breast, 13% (inactive). Further, the growth with HCT-116 colon was 13.9% (inactive); with KM12 colon, 42.2% (inactive).

Consider `CC1=C[C@H]2O[C@@H]3C[C@H]4OC(=O)/C=C\C=C\[C@H]([C@@H](C)O)OCC/C(C)=C/C(=O)OC[C@@]2(CC1)[C@]4(C)[C@]31CO1`, for which the growth in the experiment on NCI-H23 lung is -36.1% (active); in the experiment with NCI-H522 lung, -39.3% (active); in the experiment with MDA-MB-231 breast, -29.6% (active); with M14 melanoma, -73.7% (active); with SK-MEL-5 melanoma it was -89.2% (active); in the experiment with UACC-62 melanoma, -58.6% (active). The growth in the experiment on LOX IMVI melanoma was -81.1% (active); with CCRF-CEM leukemia, -11.5% (active); in the experiment on MOLT-4 leukemia, -18.5% (active); in the experiment on SR leukemia it was -9.9% (active); with OVCAR-8 ovarian it was -24.4% (active); in the experiment with OVCAR-5 ovarian, -14.8% (active). Also, the growth in the experiment on OVCAR-4 ovarian was -22.1% (active); with IGROV1 ovarian it was -10.7% (active); with HS 578T breast it was -9.53% (active); in the experiment with NCI/ADR-RES ovarian, -20% (active); in the experiment with T-47D breast it was -20% (active); in the experiment on MCF7 breast, -10.6% (active). Moreover, the growth in the experiment with HCT-116 colon was -28.7% (active); in the experiment with KM12 colon it was 3.74% (active).

Turning to `CC1=C[C@H]2O[C@@H]3C[C@H]4OC(=O)/C=C\C=C\[C@H]([C@@H](C)O)OCC[C@@H](C)[C@H](O)C(=O)OC[C@@]2(CC1)[C@]4(C)[C@]31CO1`, the growth was -36.6% (active) in the experiment on NCI-H23 lung; -43.4% (active) with NCI-H522 lung; -25.2% (active) in the experiment on MDA-MB-231 breast; -76% (active) with M14 melanoma; -90.2% (active) in the experiment on SK-MEL-5 melanoma; -66.6% (active) with UACC-62 melanoma. The growth was -79% (active) in the experiment on LOX IMVI melanoma; -7.82% (active) with CCRF-CEM leukemia; -19.2% (active) in the experiment with MOLT-4 leukemia; -10.5% (active) with SR leukemia; -12.8% (active) with OVCAR-8 ovarian; -16.8% (active) with OVCAR-5 ovarian. The growth is -19% (active) in the experiment with OVCAR-4 ovarian; -13.4% (active) with IGROV1 ovarian; -6.56% (active) with HS 578T breast; -24.9% (active) in the experiment on NCI/ADR-RES ovarian; -19% (active) with T-47D breast; -7.85% (active) with MCF7 breast. Also, the growth in the experiment with HCT-116 colon was -27.7% (active); in the experiment with KM12 colon, 4.84% (active).

In the case of `C/C=C/CC(C)C(O)[C@H](NC(=O)[C@@H]1CCCN1C(=O)C(C)(C)NC(=O)CCCCCCC)C(=O)N[C@@](C)(CC)C(=O)N[C@@H](CCC(N)=O)C(=O)N[C@H](CCC(N)=O)C(=O)NC(C)(C)C(=O)NC(C)(C)C(=O)N[C@@H](CCC(N)=O)C(=O)N[C@H](CC(C)C)C(=O)N[C@H](CO)CC(C)C` (stereo not given in full), the growth in the experiment with NCI-H23 lung is 16.4% (inactive); with NCI-H522 lung it was 103% (inactive) and -8.57% (active); in the experiment with MDA-MB-231 breast, 108% (inactive) and -6.87% (active); with M14 melanoma, 103% (inactive) and 25.1% (inactive); in the experiment on SK-MEL-5 melanoma it was 100% (inactive) and -65.7% (active); with UACC-62 melanoma it was 103% (inactive) and 19.2% (inactive). Moreover, the growth in the experiment on LOX IMVI melanoma is 33.2% (inactive); in the experiment on CCRF-CEM leukemia, 103% (inactive) and -23.3% (active); in the experiment on MOLT-4 leukemia, 101% (inactive) and -32.4% (active); with SR leukemia it was 92.9% (inactive) and 0.907% (active); in the experiment with OVCAR-8 ovarian, 106% (inactive) and 24.6% (inactive); with OVCAR-5 ovarian it was 114% (inactive) and 40% (inactive). Besides, the growth with OVCAR-4 ovarian is 108% (inactive) and 44.5% (inactive); with IGROV1 ovarian it was 113% (inactive) and 46.4% (inactive); with HS 578T breast it was 110% (inactive) and -10.8% (active); in the experiment with NCI/ADR-RES ovarian, 106% (inactive) and 48.9% (inactive); with T-47D breast, 102% (inactive) and 7.2% (active); in the experiment with MCF7 breast, 93.3% (inactive) and 4.76% (active). Also, the growth in the experiment with HCT-116 colon is 108% (inactive) and 25.3% (inactive); in the experiment on KM12 colon, 119% (inactive) and -53% (active).

(Values after PubChem BioAssay (NCI).)
